# In PubChem BioAssay (Tox21):
# A number with no mark means an inactive call. Results filed as inconclusive are left out. A call without a number means that no potency is given here. Active and inactive are the calls of the source. Unless noted, calls follow the shape of the full dose curve.
# Legend:
# [1] = Nuclear factor erythroid 2-related factor 2/antioxidant responsive element (Nrf2/ARE) small molecule agonists: qHTS cell viability counter screen in human keratinocytes (AID 1919968; active = well fitted curve in the direction sought with a large enough effect in the repeat runs; an effect the other way counts as inactive or inconclusive; also: nearly all actives have a fitted effect of over 55% in size)
# Summary of the method: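 Cytotoxicity was multiplexed with the Nrf2/ARE luciferase assay in the same wells. Stably transfected HaCaT keratinocytes were treated with test compounds for 23 h at 37 C. Cell viability was then measured by CellTiter-Fluor fluorescence.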
# [2] = Nuclear factor erythroid 2-related factor 2/antioxidant responsive element (Nrf2/ARE) small molecule agonists: luciferase reporter gene qHTS assay in human keratinocytes (AID 1919969); also: nearly all actives have a fitted effect of over 35% in size; also: potency is read from the fitted curve at half-maximal effect
# [3] = molecular target: Gonadotropin-releasing hormone receptor (Homo sapiens) (UniProt P30968); experiment: Human gonadotropin-releasing hormone receptor (GnRHR) small molecule agonists, calcium flux assay in GnRHR-HEK293 cells (AID 1920063); also: nearly all actives have a fitted effect of over 35% in size
# Summary of the method: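 Agonist activity was measured as intracellular calcium flux in HEK293 cells engineered to stably express human GnRHR. After dye loading for 1 hour at 37 C, compounds in DMSO were added and fluorescence was followed for 3 minutes.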
# [4] = molecular target: KiSS-1 receptor (Homo sapiens) (UniProt Q969F8); experiment: Human kisspeptin (KISS1R) small molecule agonists, calcium flux assay in KISS1R-HEK293 cells (AID 1920064; active = well fitted curve in the direction sought with a large enough effect in the repeat runs; an effect the other way counts as inactive or inconclusive)
# Summary of the method: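 Agonist activity is monitored as intracellular calcium rise in engineered HEK293 cells carrying human KISS1R. Cells are dye-loaded for 1 h at 37 C before compound addition, and fluorescence is recorded for 3 min.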
# [5] = G protein-coupled receptor (GPCR) small molecule agonists, calcium flux assay: HEK293 wild type cell line counter screen (AID 1920065)
# Summary of the method: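 Seed cells, incubate 18 h (37 C, 5% CO2); add calcium dye, 1 h at 37 C; pin-transfer compounds, ATP control or DMSO; read fluorescence 480/540 nm each second for 3 min.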
# [6] = p53 small molecule agonists, cell-based qHTS assay with rat liver microsomes: qHTS cell viability counter screen (AID 1963580); also: nearly all actives have a fitted effect of over 45% in size
# Summary of the method: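 Cytotoxicity counter screen: intracellular ATP read by CellTiter-Glo luminescence in the p53 reporter wells. HCT-116 p53RE-bla cells were treated for 16 h at 37 C alongside rat liver microsomes and NADPH, each 0.5 mg/mL final.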
# [7] = p53 small molecule agonists, cell-based qHTS assay: qHTS cell viability counter screen (AID 1963581); also: nearly all actives have a fitted effect of over 45% in size
# Summary of the method: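 Viability was counter-screened in parallel with the p53 agonist reporter by measuring intracellular ATP luminescence in the same HCT-116 p53RE-bla wells after 16 h compound treatment at 37 C.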
# [8] = molecular target: 5-hydroxytryptamine receptor 2A (Homo sapiens) (UniProt P28223); experiment: 5-hydroxytryptamine receptor 2A (HTR2A) small molecule agonists, cell-based qHTS assay (AID 1963587); also: nearly all actives have a fitted effect of over 30% in size
# Summary of the method: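 Kinetic calcium-flux fluorescence (2 min, 1 sec intervals) after compound addition in agonist mode. HTR2A-CHO cells were cultured 18 h, then dye-loaded 1 h at 37 C.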
# [9] = molecular target: Muscarinic acetylcholine receptor M1 (Homo sapiens) (UniProt P11229); experiment: Cholinergic receptor muscarinic 1 (CHRM1) small molecule antagonists, cell-based qHTS assay (AID 1963588); also: nearly all actives have a fitted effect of over 40% in size
# Summary of the method: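 Compounds were tested at 15 concentrations in three independent runs. Dye-loaded CHRM1-CHO cells were exposed 5 min at room temperature before stimulation by acetylcholine added at 50nM. Intracellular calcium was read kinetically on FDSS for 3 min.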
# [10] = molecular target: Muscarinic acetylcholine receptor M1 (Homo sapiens) (UniProt P11229); experiment: Cholinergic receptor muscarinic 1 (CHRM1) small molecule agonists, cell-based qHTS assay (AID 1963589); also: nearly all actives have a fitted effect of over 35% in size; also: potency is read from the fitted curve at half-maximal effect
# Summary of the method: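 Cells were plated and incubated 18 h at 37 C/5% CO2, loaded with calcium dye for 1 h at 37 C, then treated with compounds in DMSO. Fluorescence was recorded kinetically at 1 sec intervals.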
# [11] = molecular target: D(2) dopamine receptor (Homo sapiens) (UniProt P14416); experiment: Dopamine D2 receptor (DRD2) small molecule agonists, cell-based qHTS assay (AID 1963594); also: nearly all actives have a fitted effect of over 35% in size
# Summary of the method: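 cAMP accumulation in DRD2-HEK293 cells measured by HTRF after 1 h detection; compounds added 10 min before NKH477 (200nM […]) forskolin-analogue stimulation, 30 min at room temperature, with Ro20-1724 present at 0.1 mM final.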
# [12] = cAMP Responsive Elements (CRE) small molecule agonists, cell-based qHTS assay (AID 1963590)
# Summary of the method: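 Cells carrying a CRE-driven beta-lactamase reporter (HEK 293T) are seeded, incubated overnight (18 h), and treated with test compounds for 3 h at 37 C; reporter activity is then detected with a FRET substrate after 2 h at room temperature.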
# [13] = cAMP Responsive Elements (CRE) small molecule antagonists, cell-based qHTS assay (AID 1963591; active = well fitted inhibition curve with a large enough effect in the signal ratio in the repeat runs, not every such curve was filed as active; the % refers to the signal ratio)
# Summary of the method: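 Cells (CRE-bla HEK 293T, DMEM with 10% dialyzed FBS and 25 mM HEPES) are seeded and incubated 18 h. Compounds are added with NKH477 agonist at 0.25 uM final for 3 h, then FRET substrate for 2 h.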
# [14] = molecular target: Beta-2 adrenergic receptor (Homo sapiens) (UniProt P07550); experiment: Adrenergic beta2 receptor (ADRB2) small molecule antagonists, cell-based qHTS assay (AID 1963592); also: nearly all actives have a fitted effect of over 50% in size; also: potency is read from the fitted curve at half-maximal effect
# Summary of the method: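 Assay format: CHO-ADRB2 cells, 18-20hr seeding at 37C/5% CO2, then compound plus 1nM isoproterenol agonist mix for 0.5hr RT. Homogeneous time-resolved fluorescence cAMP detection after 1hr, expressed as 665/615 nm ratio.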
# [15] = molecular target: D(2) dopamine receptor (Homo sapiens) (UniProt P14416); experiment: Dopamine D2 receptor (DRD2) small molecule antagonists, cell-based qHTS assay (AID 1963595; active = well fitted inhibition curve with a large enough effect in the signal ratio in the repeat runs, with a control signal flat; the % refers to the signal ratio)
# Summary of the method: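 Cells were plated and grown for 24 h at 37 °C. Ro20-1724 (0.1 mM final) went in first, then compound for 10 min. NKH477 (200 nM) with quinpirole (12 nM) followed for 30 min at RT, then HTRF detection reagents for 1 h.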
# [16] = p53 small molecule agonists, cell-based qHTS assay (AID 1963582; active = well fitted activation curve with a large enough effect in the signal ratio in the repeat runs, not every such curve was filed as active; the % refers to the signal ratio)
# Summary of the method: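 Cells carrying a p53-responsive bla reporter are treated with test compounds for 16 h at 37 C; beta-lactamase activity is then detected with LiveBLAzer B/G FRET substrate after 2 h at room temperature.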
# [17] = molecular target: 5-hydroxytryptamine receptor 2A (Homo sapiens) (UniProt P28223); experiment: 5-hydroxytryptamine receptor 2A (HTR2A) small molecule antagonists, cell-based qHTS assay (AID 1963586); also: nearly all actives have a fitted effect of over 45% in size
# Summary of the method: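 CHO cells stably expressing human HTR2A were plated for 18 h at 37 C, then loaded with calcium dye for 1 h. Compounds were preincubated 5 min at room temperature before DOI (4 nM solution) was added. Kinetic fluorescence was read for 3 min.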
# [18] = molecular target: Beta-2 adrenergic receptor (Homo sapiens) (UniProt P07550); experiment: Adrenergic beta2 receptor (ADRB2) small molecule agonists, cell-based qHTS assay (AID 1963593);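 also: CHO cells stably overexpressing human ADRB2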
# Summary of the method: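 CHO cells stably over-expressing ADRB2 were plated overnight at 37C, then dosed with compounds plus a stimulation mix containing 100uM IBMX and 25uM Ro-20-1724 for 0.5hr at room temperature. cAMP was measured by HTRF competition, 1hr.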
# 5-hydroxytryptamine receptor 2A (Homo sapiens), sequence (P28223 whole entry, looked up): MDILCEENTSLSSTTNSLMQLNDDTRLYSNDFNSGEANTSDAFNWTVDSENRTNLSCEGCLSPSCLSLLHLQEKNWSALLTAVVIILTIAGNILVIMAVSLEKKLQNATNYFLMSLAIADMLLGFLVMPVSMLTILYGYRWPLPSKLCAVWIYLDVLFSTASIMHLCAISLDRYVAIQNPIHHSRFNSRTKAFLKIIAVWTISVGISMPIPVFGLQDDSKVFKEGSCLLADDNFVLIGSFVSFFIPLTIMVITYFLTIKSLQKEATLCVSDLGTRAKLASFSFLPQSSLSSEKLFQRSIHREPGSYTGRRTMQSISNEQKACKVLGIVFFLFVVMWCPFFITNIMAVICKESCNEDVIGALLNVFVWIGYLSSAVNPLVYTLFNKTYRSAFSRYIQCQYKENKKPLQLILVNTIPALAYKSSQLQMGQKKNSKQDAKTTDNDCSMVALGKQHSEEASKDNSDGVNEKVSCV
# Beta-2 adrenergic receptor (Homo sapiens), sequence (P07550 whole entry, looked up): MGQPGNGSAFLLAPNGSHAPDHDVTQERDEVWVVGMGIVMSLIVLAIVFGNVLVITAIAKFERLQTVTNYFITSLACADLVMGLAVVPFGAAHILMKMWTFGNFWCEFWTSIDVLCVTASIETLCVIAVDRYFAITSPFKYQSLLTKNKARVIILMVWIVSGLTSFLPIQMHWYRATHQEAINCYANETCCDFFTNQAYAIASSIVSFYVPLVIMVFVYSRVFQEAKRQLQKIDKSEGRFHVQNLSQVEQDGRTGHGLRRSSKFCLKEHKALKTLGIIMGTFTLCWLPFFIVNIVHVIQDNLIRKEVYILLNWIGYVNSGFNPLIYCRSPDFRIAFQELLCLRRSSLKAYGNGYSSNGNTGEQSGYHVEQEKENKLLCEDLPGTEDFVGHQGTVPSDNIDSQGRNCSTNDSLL
# Muscarinic acetylcholine receptor M1 (Homo sapiens), sequence (P11229 whole entry, looked up): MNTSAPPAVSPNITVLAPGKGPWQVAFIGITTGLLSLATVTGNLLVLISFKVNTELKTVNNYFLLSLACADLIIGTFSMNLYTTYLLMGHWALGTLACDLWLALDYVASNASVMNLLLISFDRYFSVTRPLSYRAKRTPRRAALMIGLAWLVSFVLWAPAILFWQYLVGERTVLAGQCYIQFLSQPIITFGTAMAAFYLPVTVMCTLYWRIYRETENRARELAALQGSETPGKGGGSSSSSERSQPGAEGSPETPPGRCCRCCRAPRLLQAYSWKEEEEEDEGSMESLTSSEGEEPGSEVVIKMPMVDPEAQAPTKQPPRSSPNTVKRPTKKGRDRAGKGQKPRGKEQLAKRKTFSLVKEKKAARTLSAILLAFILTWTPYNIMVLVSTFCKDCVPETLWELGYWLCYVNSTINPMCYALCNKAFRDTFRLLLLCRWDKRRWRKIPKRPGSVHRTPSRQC
# D(2) dopamine receptor (Homo sapiens), sequence (P14416 whole entry, looked up): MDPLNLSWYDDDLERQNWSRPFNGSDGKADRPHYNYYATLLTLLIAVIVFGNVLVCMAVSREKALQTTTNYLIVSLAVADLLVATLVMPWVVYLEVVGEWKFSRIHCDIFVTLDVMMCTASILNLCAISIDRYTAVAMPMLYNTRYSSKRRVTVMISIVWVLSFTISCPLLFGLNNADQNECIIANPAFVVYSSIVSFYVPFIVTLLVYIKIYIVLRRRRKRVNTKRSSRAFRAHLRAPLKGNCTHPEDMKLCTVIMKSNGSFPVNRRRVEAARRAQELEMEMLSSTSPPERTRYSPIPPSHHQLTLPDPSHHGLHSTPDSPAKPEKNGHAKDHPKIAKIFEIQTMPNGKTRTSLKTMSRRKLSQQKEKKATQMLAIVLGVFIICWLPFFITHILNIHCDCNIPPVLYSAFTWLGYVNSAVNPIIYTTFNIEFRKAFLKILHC
# Gonadotropin-releasing hormone receptor (Homo sapiens), sequence (P30968 whole entry, looked up): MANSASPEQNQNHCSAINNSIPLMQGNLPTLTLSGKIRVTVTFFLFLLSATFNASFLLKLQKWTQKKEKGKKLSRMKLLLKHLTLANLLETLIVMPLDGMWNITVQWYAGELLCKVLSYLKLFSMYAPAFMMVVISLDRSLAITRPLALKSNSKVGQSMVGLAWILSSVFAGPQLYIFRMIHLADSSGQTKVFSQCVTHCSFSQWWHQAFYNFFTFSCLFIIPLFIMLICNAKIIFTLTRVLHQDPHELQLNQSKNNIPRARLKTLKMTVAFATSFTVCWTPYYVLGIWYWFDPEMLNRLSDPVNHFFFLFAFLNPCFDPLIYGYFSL
# KiSS-1 receptor (Homo sapiens), sequence (Q969F8 whole entry, looked up): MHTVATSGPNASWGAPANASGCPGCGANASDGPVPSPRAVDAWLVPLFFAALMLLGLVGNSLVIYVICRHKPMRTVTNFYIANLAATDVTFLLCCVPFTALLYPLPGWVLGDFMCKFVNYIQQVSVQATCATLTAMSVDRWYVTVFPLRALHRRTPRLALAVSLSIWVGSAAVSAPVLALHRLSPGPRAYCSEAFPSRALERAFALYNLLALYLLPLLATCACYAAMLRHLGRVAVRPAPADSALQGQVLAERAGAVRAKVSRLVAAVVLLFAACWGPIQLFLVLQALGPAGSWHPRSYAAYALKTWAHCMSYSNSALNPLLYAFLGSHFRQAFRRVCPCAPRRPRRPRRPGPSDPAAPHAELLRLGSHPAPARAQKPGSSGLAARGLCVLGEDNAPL
structure (smiles),measurement,setting,value
COc1cc(C(C)C)c2c(c1)S(=O)(=O)N(COc1cc(=O)n3cccc(OCCN4CCCCC4)c3n1)C2=O,"activity change, negative = cytotoxicity",[1],-10.3% [at 19 µM]
same,Potency,[2],2910 nM (active)
same,activity change,[3],"-0.424% [at 11.8 µM, active compounds read high]"
same,activation,[4],-3.13% [at 15.8 µM]
same,activation,[5],1.49% [at 11.8 µM]
same,"activity change, negative = cytotoxicity",[6],-0.988% [at 13.5 µM]
same,"activity change, negative = cytotoxicity",[7],-1.9% [at 13.5 µM]
same,activation,[8],-1.78% [at 15.9 µM]
same,"activity, negative = inhibition",[9],-3.39% [at 12.6 µM]
same,activation,[10],-0.958% [at 15.8 µM]
same,activation,[11],-15.5% [at 19 µM]
CC(C)(Cc1c[nH]c2ccccc12)NCC(O)COc1ccccc1C#N (configuration not stated),Potency,[1],inactive
same,Potency,[2],inactive
same,Potency,[3],inactive
same,Potency,[4],inactive
same,Potency,[5],inactive
same,Potency,[6],inactive
same,Potency,[7],inactive
same,Potency,[8],inactive
same,Potency,[10],inactive
same,Potency,[12],inactive
same,Potency,[13],inactive
same,Potency,[14],6.7 nM (active)
same,Potency,[11],inactive
same,Potency,[15],inactive
CCn1nc(C(=O)O)c(=O)c2cc3c(cc21)OCO3,Potency,[1],inactive
same,Potency,[2],inactive
same,Potency,[3],inactive
same,Potency,[4],inactive
same,Potency,[5],inactive
same,Potency,[7],inactive
same,Potency,[16],inactive
same,Potency,[17],inactive
same,Potency,[8],inactive
same,Potency,[9],inactive
same,Potency,[10],inactive
same,Potency,[14],inactive
same,Potency,[11],inactive
same,Potency,[15],inactive
O=C(c1ccc(O)c(O)c1)c1ccc(O)cc1O,Potency,[1],inactive
same,Potency,[2],inactive
same,Potency,[3],inactive
same,Potency,[4],inactive
same,Potency,[5],inactive
same,Potency,[6],inactive
same,Potency,[7],inactive
same,Potency,[8],inactive
same,Potency,[9],inactive
same,Potency,[14],inactive
CC(C)NCC(O)COc1ccc(CC(N)=O)cc1 (configuration not stated),Potency,[1],inactive
same,Potency,[2],inactive
same,Potency,[3],inactive
same,Potency,[4],inactive
same,Potency,[5],inactive
same,Potency,[7],inactive
same,Potency,[16],inactive
same,Potency,[12],inactive
same,Potency,[13],inactive
same,Potency,[11],inactive
same,Potency,[15],inactive
CC(N)=O,Potency,[1],inactive
same,Potency,[2],inactive
same,Potency,[3],inactive
same,Potency,[4],inactive
same,Potency,[5],inactive
same,Potency,[6],inactive
same,Potency,[17],inactive
same,Potency,[8],inactive
same,Potency,[9],inactive
same,Potency,[10],inactive
same,Potency,[12],inactive
same,Potency,[13],inactive
same,Potency,[11],inactive
same,Potency,[15],inactive
OCc1c[nH]c2ccccc12,Potency,[1],inactive
same,Potency,[2],61100 nM (active)
same,Potency,[3],inactive
same,Potency,[4],inactive
same,Potency,[5],inactive
same,Potency,[6],inactive
same,Potency,[17],inactive
same,Potency,[9],inactive
same,Potency,[10],3.1 nM (active)
same,Potency,[15],inactive
C/C=C1\C(=O)C[C@H]2[C@@H]3CCC4=CC(=O)CC[C@]4(C)[C@H]3CC[C@]12C,Potency,[1],inactive
same,Potency,[2],2130 nM (active)
same,Potency,[3],inactive
same,Potency,[4],inactive
same,Potency,[5],inactive
same,Potency,[6],inactive
same,Potency,[7],inactive
same,Potency,[8],inactive
same,Potency,[9],inactive
same,Potency,[10],inactive
same,Potency,[14],inactive
same,Potency,[11],inactive
same,Potency,[15],inactive
CCCCC(CC)CNCC(CC)CCCC (configuration not stated),Potency,[1],inactive
same,Potency,[2],inactive
same,Potency,[3],inactive
same,Potency,[4],inactive
same,Potency,[5],inactive
same,Potency,[7],inactive
same,Potency,[8],inactive
same,Potency,[9],inactive
same,Potency,[10],inactive
same,Potency,[12],inactive
same,Potency,[13],inactive
same,Potency,[14],inactive
same,Potency,[18],inactive
same,Potency,[11],inactive
same,Potency,[15],inactive
Oc1ccccc1F,Potency,[1],inactive
same,Potency,[2],inactive
same,Potency,[3],inactive
same,Potency,[4],inactive
same,Potency,[5],inactive
same,Potency,[6],inactive
same,Potency,[7],inactive
same,Potency,[17],inactive
same,Potency,[9],inactive
same,Potency,[10],inactive
same,Potency,[12],inactive
same,Potency,[13],inactive
same,Potency,[14],inactive
same,Potency,[11],inactive
same,Potency,[15],inactive
CC1(C)O[C@@H]2C[C@H]3[C@@H]4C[C@H](F)C5=CC(=O)C=C[C@]5(C)[C@H]4[C@@H](O)C[C@]3(C)[C@]2(C(=O)CO)O1,Potency,[1],inactive
same,Potency,[2],inactive
same,Potency,[3],inactive
same,Potency,[4],inactive
same,Potency,[5],inactive
same,Potency,[6],inactive
same,Potency,[7],inactive
same,Potency,[18],inactive
same,Potency,[11],inactive
same,Potency,[15],inactive
CCOC(C)OCC,Potency,[1],inactive
same,Potency,[2],inactive
same,Potency,[3],inactive
same,Potency,[4],inactive
same,Potency,[5],inactive
same,Potency,[6],inactive
same,Potency,[17],inactive
same,Potency,[8],inactive
same,Potency,[9],inactive
same,Potency,[10],inactive
same,Potency,[12],inactive
same,Potency,[13],inactive
same,Potency,[14],inactive
same,Potency,[18],inactive
same,Potency,[11],inactive
same,Potency,[15],inactive
C/C=C(\C)C(C)=O,Potency,[1],inactive
same,Potency,[2],inactive
same,Potency,[3],inactive
same,Potency,[4],inactive
same,Potency,[5],inactive
same,Potency,[6],inactive
same,Potency,[7],inactive
same,Potency,[8],inactive
same,Potency,[10],inactive
same,Potency,[12],inactive
same,Potency,[13],inactive
same,Potency,[14],inactive
same,Potency,[18],inactive
same,Potency,[11],inactive
